# Measured values: the supplement of paper PMC4466140
# B1: unnamed (peptide)
# chain: MAMRPIPPLPTESEY
# B2: unnamed (peptide)
# chain: TSIEIPKRSPLRFTS
# B3: unnamed (peptide)
# chain: IKTRSVPKIPSIESV
# Target: AgAbp1
# Test: SPOT peptide array binding signal intensity (averaged, normalized) (arbitrary units (background-subtracted, floor 0; scale differs between SH3 domains)); higher = stronger binding of the SH3 domain to the peptide
# Procedure, shortened: (§1)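 Detection of bound protein relied on anti-GST antibody, an HRP anti-mouse secondary and luminol, with imaging and quantification in Genespotter. The bound protein was GST-fused SH3 domains from four yeast species, incubated at 10 μg/ml overnight at 4°C in TBS-based blocking buffer on cellulose membranes carrying synthetic 15-mer peptides with cysteines replaced by serines. Binding signal is normalized, background-subtracted spot intensity averaged over replicates, in arbitrary units that differ between domains.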
row,Binder,SPOT peptide array binding signal intensity
1,B1,9
2,B2,9
3,B3,9

# Target: AgBbc1
# Test: as above
# Procedure, shortened: as §1
row,Binder,SPOT peptide array binding signal intensity
1,B1,8
2,B2,41.5
3,B3,78.8

# Target: AgBem1-D1
# Test: as above
# Procedure, shortened: as §1
row,Binder,SPOT peptide array binding signal intensity
1,B1,155
2,B2,9
3,B3,40

# Target: AgBzz1-D1
# Test: as above
# Procedure, shortened: as §1
row,Binder,SPOT peptide array binding signal intensity
1,B1,7
2,B2,27
3,B3,24.5

# Target: AgBzz1-D2
# Test: as above
# Procedure, shortened: as §1
row,Binder,SPOT peptide array binding signal intensity
1,B1,≤ 0
2,B2,16
3,B3,33.5

# Target: AgCyk3
# Test: as above
# Procedure, shortened: as §1
row,Binder,SPOT peptide array binding signal intensity
1,B1,13
2,B2,1.5
3,B3,1

# Target: AgFus1
# Test: as above
# Procedure, shortened: as §1
row,Binder,SPOT peptide array binding signal intensity
1,B1,55.5
2,B2,≤ 0
3,B3,4

# Target: AgHof1
# Test: as above
# Procedure, shortened: as §1
row,Binder,SPOT peptide array binding signal intensity
1,B1,87.8
2,B2,6.5
3,B3,27.8

# Target: AgHse1
# Test: as above
# Procedure, shortened: as §1
row,Binder,SPOT peptide array binding signal intensity
1,B1,38
2,B2,≤ 0
3,B3,19.5

# Target: AgLsb1
# Test: as above
# Procedure, shortened: as §1
row,Binder,SPOT peptide array binding signal intensity
1,B1,230
2,B2,≤ 0
3,B3,71

# Target: AgLsb4
# Test: as above
# Procedure, shortened: as §1
row,Binder,SPOT peptide array binding signal intensity
1,B1,1930
2,B2,16.5
3,B3,873

# Target: AgMyo5
# Test: as above
# Procedure, shortened: as §1
row,Binder,SPOT peptide array binding signal intensity
1,B1,≤ 0
2,B2,2
3,B3,0.75

# Target: AgNbp2
# Test: as above
# Procedure, shortened: as §1
row,Binder,SPOT peptide array binding signal intensity
1,B1,81
2,B2,10.5
3,B3,2650

# Target: AgRvs167
# Test: as above
# Procedure, shortened: as §1
row,Binder,SPOT peptide array binding signal intensity
1,B1,308
2,B2,2.33
3,B3,12.7

# Target: AgSho1
# Test: as above
# Procedure, shortened: as §1
row,Binder,SPOT peptide array binding signal intensity
1,B1,353
2,B2,≤ 0
3,B3,3

# Target: AgSla1-D1-D2
# Test: as above
# Procedure, shortened: as §1
row,Binder,SPOT peptide array binding signal intensity
1,B1,2
2,B2,≤ 0
3,B3,≤ 0

# Target: AgSla1-D3
# Test: as above
# Procedure, shortened: as §1
row,Binder,SPOT peptide array binding signal intensity
1,B1,≤ 0
2,B2,≤ 0
3,B3,≤ 0

# Target: CaAbp1-D1
# Test: as above
# Procedure, shortened: as §1
row,Binder,SPOT peptide array binding signal intensity
1,B1,35
2,B2,272
3,B3,182

# Target: CaAbp1-D2
# Test: as above
# Procedure, shortened: as §1
row,Binder,SPOT peptide array binding signal intensity
1,B1,79
2,B2,81
3,B3,82

# Target: CaBbc1
# Test: as above
# Procedure, shortened: as §1
row,Binder,SPOT peptide array binding signal intensity
1,B1,32
2,B2,484
3,B3,604

# Target: CaBem1-D1
# Test: as above
# Procedure, shortened: as §1
row,Binder,SPOT peptide array binding signal intensity
1,B1,71
2,B2,12
3,B3,0.5

# Target: CaBzz1-D1
# Test: as above
# Procedure, shortened: as §1
row,Binder,SPOT peptide array binding signal intensity
1,B1,54
2,B2,41
3,B3,197

# Target: CaBzz1-D2
# Test: as above
# Procedure, shortened: as §1
row,Binder,SPOT peptide array binding signal intensity
1,B1,39
2,B2,20
3,B3,245

# Target: CaCyk3
# Test: as above
# Procedure, shortened: as §1
row,Binder,SPOT peptide array binding signal intensity
1,B1,12
2,B2,58.5
3,B3,85.5

# Target: CaFus1
# Test: as above
# Procedure, shortened: as §1
row,Binder,SPOT peptide array binding signal intensity
1,B1,226
2,B2,42
3,B3,32.5

# Target: CaHof1
# Test: as above
# Procedure, shortened: as §1
row,Binder,SPOT peptide array binding signal intensity
1,B1,10
2,B2,≤ 0
3,B3,≤ 0

# Target: CaHse1
# Test: as above
# Procedure, shortened: as §1
row,Binder,SPOT peptide array binding signal intensity
1,B1,186
2,B2,≤ 0
3,B3,5

# Target: CaLsb1
# Test: as above
# Procedure, shortened: as §1
row,Binder,SPOT peptide array binding signal intensity
1,B1,11
2,B2,≤ 0
3,B3,≤ 0

# Target: CaLsb4
# Test: as above
# Procedure, shortened: as §1
row,Binder,SPOT peptide array binding signal intensity
1,B1,1410
2,B2,27
3,B3,1880

# Target: CaMyo5
# Test: as above
# Procedure, shortened: as §1
row,Binder,SPOT peptide array binding signal intensity
1,B1,35.2
2,B2,3
3,B3,1.25

# Target: CaNbp2
# Test: as above
# Procedure, shortened: as §1
row,Binder,SPOT peptide array binding signal intensity
1,B1,628
2,B2,61
3,B3,320

# Target: CaRvs167
# Test: as above
# Procedure, shortened: as §1
row,Binder,SPOT peptide array binding signal intensity
1,B1,528
2,B2,2
3,B3,339

# Target: CaRvs167-3
# Test: as above
# Procedure, shortened: as §1
row,Binder,SPOT peptide array binding signal intensity
1,B1,≤ 0
2,B2,≤ 0
3,B3,15

# Target: CaSho1
# Test: as above
# Procedure, shortened: as §1
row,Binder,SPOT peptide array binding signal intensity
1,B1,596
2,B2,6
3,B3,≤ 0

# Target: CaSla1-D1-D2
# Test: as above
# Procedure, shortened: as §1
row,Binder,SPOT peptide array binding signal intensity
1,B1,128
2,B2,83
3,B3,123

# Target: CaSla1-D3
# Test: as above
# Procedure, shortened: as §1
row,Binder,SPOT peptide array binding signal intensity
1,B1,110
2,B2,≤ 0
3,B3,≤ 0

# Target: ScAbp1
# Test: as above
# Procedure, shortened: as §1
row,Binder,SPOT peptide array binding signal intensity
1,B1,4.5
2,B2,21
3,B3,11

# Target: ScBbc1
# Test: as above
# Procedure, shortened: as §1
row,Binder,SPOT peptide array binding signal intensity
1,B1,2
2,B2,5
3,B3,37.8

# Target: ScBem1-D1
# Test: as above
# Procedure, shortened: as §1
row,Binder,SPOT peptide array binding signal intensity
1,B1,≤ 0
2,B2,≤ 0
3,B3,38.5

# Target: ScBzz1-D1
# Test: as above
# Procedure, shortened: as §1
row,Binder,SPOT peptide array binding signal intensity
1,B1,≤ 0
2,B2,4.5
3,B3,26

# Target: ScBzz1-D2
# Test: as above
# Procedure, shortened: as §1
row,Binder,SPOT peptide array binding signal intensity
1,B1,≤ 0
2,B2,1
3,B3,13

# Target: ScCyk3
# Test: as above
# Procedure, shortened: as §1
row,Binder,SPOT peptide array binding signal intensity
1,B1,≤ 0
2,B2,3
3,B3,≤ 0

# Target: ScFus1
# Test: as above
# Procedure, shortened: as §1
row,Binder,SPOT peptide array binding signal intensity
1,B1,106
2,B2,≤ 0
3,B3,≤ 0

# Target: ScHof1
# Test: as above
# Procedure, shortened: as §1
row,Binder,SPOT peptide array binding signal intensity
1,B1,304
2,B2,0.5
3,B3,16.2

# Target: ScHse1
# Test: as above
# Procedure, shortened: as §1
row,Binder,SPOT peptide array binding signal intensity
1,B1,≤ 0
2,B2,20.5
3,B3,26

# Target: ScLsb1
# Test: as above
# Procedure, shortened: as §1
row,Binder,SPOT peptide array binding signal intensity
1,B1,106
2,B2,≤ 0
3,B3,4

# Target: ScLsb2
# Test: as above
# Procedure, shortened: as §1
row,Binder,SPOT peptide array binding signal intensity
1,B1,19.5
2,B2,≤ 0
3,B3,61

# Target: ScLsb3
# Test: as above
# Procedure, shortened: as §1
row,Binder,SPOT peptide array binding signal intensity
1,B1,4040
2,B2,252
3,B3,4820

# Target: ScLsb4
# Test: as above
# Procedure, shortened: as §1
row,Binder,SPOT peptide array binding signal intensity
1,B1,1070
2,B2,≤ 0
3,B3,1030

# Target: ScMyo3
# Test: as above
# Procedure, shortened: as §1
row,Binder,SPOT peptide array binding signal intensity
1,B1,21.5
2,B2,11.5
3,B3,4.5

# Target: ScMyo5
# Test: as above
# Procedure, shortened: as §1
row,Binder,SPOT peptide array binding signal intensity
1,B1,3
2,B2,2
3,B3,7

# Target: ScNbp2
# Test: as above
# Procedure, shortened: as §1
row,Binder,SPOT peptide array binding signal intensity
1,B1,172
2,B2,2
3,B3,3220

# Target: ScPex13
# Test: as above
# Procedure, shortened: as §1
row,Binder,SPOT peptide array binding signal intensity
1,B1,1090
2,B2,2
3,B3,633

# Target: ScRvs167
# Test: as above
# Procedure, shortened: as §1
row,Binder,SPOT peptide array binding signal intensity
1,B1,821
2,B2,101
3,B3,2950

# Target: ScSho1
# Test: as above
# Procedure, shortened: as §1
row,Binder,SPOT peptide array binding signal intensity
1,B1,543
2,B2,0.5
3,B3,25.5

# Target: ScSla1-D1-D2
# Test: as above
# Procedure, shortened: as §1
row,Binder,SPOT peptide array binding signal intensity
1,B1,167
2,B2,≤ 0
3,B3,146

# Target: ScSla1-D3
# Test: as above
# Procedure, shortened: as §1
row,Binder,SPOT peptide array binding signal intensity
1,B1,82.2
2,B2,30.2
3,B3,38.5

# Target: SpAbp1-D1
# Test: as above
# Procedure, shortened: as §1
row,Binder,SPOT peptide array binding signal intensity
1,B1,13
2,B2,206
3,B3,5

# Target: SpBbc1
# Test: as above
# Procedure, shortened: as §1
row,Binder,SPOT peptide array binding signal intensity
1,B1,4.75
2,B2,≤ 0
3,B3,28.8

# Target: SpBzz1-D1
# Test: as above
# Procedure, shortened: as §1
row,Binder,SPOT peptide array binding signal intensity
1,B1,79.5
2,B2,162
3,B3,236

# Target: SpBzz1-D2
# Test: as above
# Procedure, shortened: as §1
row,Binder,SPOT peptide array binding signal intensity
1,B1,17
2,B2,≤ 0

# Target: SpCyk3
# Test: as above
# Procedure, shortened: as §1
row,Binder,SPOT peptide array binding signal intensity
1,B1,14
2,B2,2

# Target: SpHof1
# Test: as above
# Procedure, shortened: as §1
row,Binder,SPOT peptide array binding signal intensity
1,B1,140
2,B2,73

# Target: SpHof1-2
# Test: as above
# Procedure, shortened: as §1
row,Binder,SPOT peptide array binding signal intensity
1,B1,110
2,B2,8.75

# Target: SpHof1-3
# Test: as above
# Procedure, shortened: as §1
row,Binder,SPOT peptide array binding signal intensity
1,B1,26.8
2,B2,25.5

# Target: SpHse1
# Test: as above
# Procedure, shortened: as §1
row,Binder,SPOT peptide array binding signal intensity
1,B1,66
2,B2,76.8

# Target: SpLsb1
# Test: as above
# Procedure, shortened: as §1
row,Binder,SPOT peptide array binding signal intensity
1,B1,67.8
2,B2,≤ 0

# Target: SpLsb4
# Test: as above
# Procedure, shortened: as §1
row,Binder,SPOT peptide array binding signal intensity
1,B1,2610
2,B2,376

# Target: SpMyo1
# Test: as above
# Procedure, shortened: as §1
row,Binder,SPOT peptide array binding signal intensity
1,B1,309
2,B2,12.5

# Target: SpNbp2
# Test: as above
# Procedure, shortened: as §1
row,Binder,SPOT peptide array binding signal intensity
1,B1,42.5
2,B2,≤ 0

# Target: SpPex13
# Test: as above
# Procedure, shortened: as §1
row,Binder,SPOT peptide array binding signal intensity
1,B1,72
2,B2,≤ 0

# Target: SpRvs167
# Test: as above
# Procedure, shortened: as §1
row,Binder,SPOT peptide array binding signal intensity
1,B1,1130
2,B2,94

# Target: SpSla1-D1-D2
# Test: as above
# Procedure, shortened: as §1
row,Binder,SPOT peptide array binding signal intensity
1,B1,2
2,B2,1

# Target: SpSla1-D3
# Test: as above
# Procedure, shortened: as §1
row,Binder,SPOT peptide array binding signal intensity
1,B1,28
2,B2,≤ 0
